Assay outcomes from PubChem.
uPA surface inh: cell surface uPA generation inhibition; 330,000 tested, 0.31% active; cell surface uPA generation assay, qHTS; AID 540303; Potency, µM (doses to about 38.3 µM), inactives show top-dose activity change, negative = inhibition, actives largely listed as inhibitors; active means well fitted inhibition curve with a large enough effect; inconclusive means small, poorly fitted or top-dose-only effect; inactive means no such curve, though single readings can be large or run the other way; tested in mouse RAW 264.7 cells; further: on the % scale 0 is the no-effect control and ±100 the full control effect; nearly all actives have a fitted effect of over 55% in size
FUS yeast rescue: rescues growth of FUS-expressing yeast; S. cerevisiae FUS-expressing, growth rescue, OD600, 24 h; Potency, µM (top dose mostly 76.6 µM), actives largely listed as activators; 390,000 tested, 0.24% active; AID 1347120;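 further: plate controls were DMSO vehicle for no effect and reference control for full effect; nearly all actives have a fitted effect of over 55% in size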
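Quantitative HTS measuring growth restoration of FUS-toxic yeast. Galactose-induced cells (OD 0.005) were exposed 24hr at 30C to compounds at several concentrations, then absorbance at 600 nm was recorded.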
Chronic BCR inh: chronic active BCR signaling inhibition. 340,000 tested, 0.05% active. AID 493014. ABC-DLBCL IkBa-CBG/CBR reporter, luminescence ratio, 4 h. Potency, µM (top dose mostly 46.1 µM), for inactives: at the highest dose activity change, negative = inhibition, most hits filed as inhibitors; active means well fitted inhibition curve with a large enough effect in the signal ratio, with a control signal flat, not every such curve was filed as active; inconclusive means small, poorly fitted or top-dose-only effect, or effect the other way, or a change in a side signal; the % refers to the signal ratio;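 further: plate controls were basal doxycycline-induced cells for no effect and cells given 10 µM MG132 for full effect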
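Concentration-response series (up to 46 uM) were applied to TMD8 dual-reporter cells for 4 h at 37C with doxycycline. Green/red ratio, after filter-overlap correction, defined %Activity; red signal alone was normalised to basal cells and zero luminescence.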
Abeta yeast res: compounds reversing amyloid beta toxicity in yeast. 410,000 tested, 0.063% active. AID 1347071. Potency, µM (highest dose often 46.1 µM), actives largely listed as activators. yeast expressing A-beta42, growth rescue, OD600, 48 h; response scale: 0% DMSO, 100% iron-clioquinol control; further: nearly all actives have a fitted effect of over 55% in size
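Yeast growth medium received pinned compounds, then yeast cells expressing toxic A-beta were added; plates incubated at 30 C for 48 hr. Growth read as absorbance at 600 nm, normalized to DMSO and equimolar FeCl3 plus clioquinol controls.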
aSyn rescue: inhibitors of alpha-synuclein toxicity in yeast; Potency, µM (top dose mostly 46.1 µM), for inactives: top-dose growth rescue (activation), usual class: activators; Yeast expressing alpha-synuclein, growth rescue, BacTiter-Glo, 24 h; 370,000 tested, 0.14% active; further: % of control where 0% means no effect; nearly all actives have a fitted effect of over 65% in size
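Screening used galactose-induced yeast with toxic alpha-synuclein levels, exposed to compound for 24 hr at 30 deg C. Cell growth, read with BacTiter-Glo luminescence, gave the measured signal.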
TDP43 rescue: rescues yeast growth from TDP-43 toxicity; 410,000 tested, 1.8% active; AID 652104; TDP-43 expressing yeast growth rescue, BacTiter-Glo, 24 h; Potency, µM (highest dose often 46.1 µM), for the others: top-dose growth rescue (activation), actives largely listed as activators; further: % of control where 0% means no effect; nearly all actives have a fitted effect of over 50% in size
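Luminescence from BacTiter-Glo reports growth of TDP-43-expressing yeast after 24 hr at 30 deg C with compound. Cells were raffinose-pregrown to mid-log, then seeded in galactose medium at OD600=0.02.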
Numbers without * were called inactive; i = inactive; ? = inconclusive; / = not tested or not shown; [ ] = remark or other dose. Rows were chosen to be rich in hits. Some 2.3% of all compounds tested hit in one or more screens of this group. Unless noted, the call rests on the fitted dose curve; in most records, active means well fitted curve in the direction sought with a large enough effect; inconclusive means small, poorly fitted or top-dose-only effect, or another doubt; inactive means no such curve, though single readings can be large; an effect the other way counts as inactive or inconclusive. Potency means the concentration at half of the fitted maximal effect.

SMILES	uPA surface inh	FUS yeast rescue	Chronic BCR inh	Abeta yeast res	aSyn rescue	TDP43 rescue
Cc1ccc(O)c(NC(=O)CCS(=O)(=O)c2nc(-c3cccs3)cc(C(F)(F)F)n2)c1	/	i	/	i	/	11.2µM*
COc1ccc(CNS(=O)(=O)c2cc(C(=O)Nc3cc(Cl)cc(Cl)c3)ccc2F)cc1	/	i	5.0%	i	/	14.1µM*
CN1CCC(N(C)C(=O)c2cccc(S(=O)(=O)N3CCc4ccccc43)c2)CC1	2.2%	i	?	i	-0.5%	-11.2%
CN1CCN(CC(O)c2ccccc2)CC1 (stereo unspecified)	/	/	4.7%	/	/	/
COC(=O)c1cc(O)cc(OC)c1C(=O)c1c(O)cc(C)cc1O	-17.9%	i	?	i	-1.0%	5.5%
Cc1ccc(NC(=S)NNC(=S)Nc2ccc(C)cc2C)cc1	-0.3%	i	17.8µM*	i	-21.4%	-0.8%[9.22 µM]
O=C(CCCn1c2ccccc2c(=O)c2ccccc21)Nc1cccc(Cl)c1	/	?	/	i	/	35.5µM*
CC(=O)c1cccc(NC(=O)C2(C)Cc3c(-c4ccccc4)ccnc3O2)c1 (stereo unspecified)	/	i	/	i	-2.5%	20µM*
COc1ccc(-c2cc(C(C)=O)c(C)n2CCC(=O)Nc2cc(C)ccc2OC)cc1	/	?	?	i	/	?
Cc1ccc(-c2nc(C(=O)Nc3cccc(C#N)c3)c3n2CCCCC3)cc1	/	i	/	i	0.2%	1.2%
O=C(NCCc1ccccc1)c1nc(CS(=O)(=O)c2ccc(Cl)cc2)no1	6.0%	i	0.8%	i	6.7%	10.0%
Cc1cccc(Cn2c(-c3ccccc3)nc3ccccc32)c1	/	i	/	i	/	14.1µM*
CN=c1sc(C(=O)Nc2ccccc2)c(C)n1C	/	i	1.2%	i	4.4%	-1.3%
O=C(CCS(=O)(=O)c1nc(-c2ccc3c(c2)OCO3)cc(C(F)(F)F)n1)Nc1ccc(F)cc1F	/	i	/	i	/	12.6µM*
CSc1ccccc1-n1nnnc1SCc1ccccc1	0.9%	i	-1.0%	i	0.1%	12.6µM*
CCc1nnc(NC(=O)c2nc(S(=O)(=O)Cc3cccc(C)c3)ncc2Cl)s1	-1.4%	i	?	i	16.6%	11.2µM*
COC(=O)c1cc(=O)n(CCc2ccc(OC)c(OC)c2)c(=Nc2ccc(F)c(Cl)c2)s1	6.31µM*	i	-5.5%	i	6.4%	25.0%
N#CCCN(Cc1ccccc1)C(=S)Nc1ccc(F)cc1	2.7%	i	0.6%	i	-0.9%	-5.7%
CCOc1ccc(NC(=O)c2cc(S(=O)(=O)NC3CCCCCC3)ccc2F)cc1	/	i	9.5%	i	/	12.6µM*
O=C(COc1ccccc1)Nc1ccccc1C(=O)NCc1ccco1	2.1%	i	?	i	0.7%	20µM*
N#C/C(=N\Nc1cccc([N+](=O)[O-])c1)C(=O)c1ccc(Br)cc1	-20.8%	i	7.1%	i	-2.5%	8.0%
O=C(NC(=S)NCC1CCCO1)c1ccccc1F (stereo unspecified)	-3.6%	i	4.1%	i	-2.2%	-6.6%
COc1ccc(-c2cc(C#N)nc(Cl)n2)cc1	-8.9%	i	?	i	-9.3%	3.98µM*
Cc1cccc(NC(=O)NC(=O)c2ccccc2)n1	5.1%	i	?	i	11.1%	22.9%
COc1ccc(/C=C/C(=O)c2ccc[nH]2)c(OC)c1OC	-8.7%	i	-24.9%	i	0.3%	14.1µM*
SMILES	uPA surface inh	FUS yeast rescue	Chronic BCR inh	Abeta yeast res	aSyn rescue	TDP43 rescue
Cc1ccc(C(=O)n2c(-c3ccccc3)cnc2SCC(=O)Nc2ccc(C)cc2C)cc1	0.3%	/	4.4%	i	0.3%	3.5%
Cc1ccsc1C(=O)N/N=C/C=C/c1ccccc1[N+](=O)[O-]	2.8%	i	?	i	1.3%	1.4%
O=C(/C=C/c1ccc(O)c(O)c1)OCCc1ccccc1	0.891µM*	i	/	i	5.17µM*	15.8µM*
Cn1nc(C(=O)N2CCN(c3ccc(F)cc3)CC2)c2c1-c1ccccc1S(=O)(=O)C2	-0.7%	i	0.2%	i	8.5%	25.6%
Cc1ccc(Cn2c(=O)oc3ccccc32)cc1	0.4%	i	-0.5%	i	-0.1%	14.2%
CCC(C)(C)n1nnnc1C(c1ccncc1)N1CCC(Cc2ccccc2)CC1 (stereo unspecified)	-5.0%	i	?	i	12.9%	-3.1%
Cc1cc(N2CCOCC2)nc(SCc2ccc(Cl)cc2Cl)n1	15.0%	?	3.5%	i	-5.9%	35.5µM*
CCc1ccccc1N(C)C(=O)C1CCCN(c2ncnc3c2nc2n3CCCCC2)C1 (stereo unspecified)	/	i	/	i	/	11.2µM*
CCC(NC(=O)C(C)NC)C(=O)N1CCCC1C(=O)NC1CCCc2ccccc21 (stereo unspecified)	0.398µM*	i	1.1%	i	2.6%	-0.3%
O=c1[nH][nH]c2c1[C@H](c1ccc(F)cc1)O[C@H](CCC(F)(F)F)C2	/	i	/	i	?	20µM*
O=C(Nc1nnc(-c2ccc(F)cc2)o1)c1cc(Cl)sc1Cl	-9.7%	/	?	i	?	?
COc1cccc(-c2nc(SCC(=O)Nc3ccc4c(c3)OCO4)c(-c3ccccc3)[nH]2)c1	/	?	/	i	/	22.4µM*
COc1cc(/C=C/C(=O)OCC(=O)NCCCc2ccccc2)cc(OC)c1OC	2.2%	i	-12.3%	i	2.6%	12.3%
C=CCn1cccc(C(=O)Nc2ccc(C)cc2)c1=O	-9.2%	i	-2.1%	i	-8.0%	26.5%
CCOC(=O)c1ccc(NC(=O)c2nc[nH]c2C(=O)N[C@@H](CC(C)C)C(=O)OC(C)(C)C)cc1	-1.1%	?	-1.0%	i	0.6%	19.6%
Cc1ccc(N2C(=O)CC(Sc3ccccc3C(=O)O)C2=O)cc1 (stereo unspecified)	-2.0%	/	?	i	14.1%	?
COc1ccc(NS(=O)(=O)c2cc(NC(=O)CCNC(C)=O)ccc2N2CCCCC2)cc1	16.1%	31.6µM*	?	i	0.7%[1.84 µM]	1.4%
O=C(COC(=O)C12CC3CC(CC(C3)C1)C2)Nc1ccc(OC(F)F)cc1	1.4%	i	-14.3%	?	/	17.8µM*
C=CCSc1nc2ccccc2n1C(=O)/C=C/c1cc(OC)c(OC)c(OC)c1	/	?	?	i	12.1%	-7.4%
